The supplement of paper PMC9694430

test system: T1, LOC_OS04G41100-cb001; test: thermal shift delta Tm vs DMSO control; higher = stronger stabilization (binding); conditions: 12.5 µM; protein concentration 2 µM
T1 sequence (whole entry): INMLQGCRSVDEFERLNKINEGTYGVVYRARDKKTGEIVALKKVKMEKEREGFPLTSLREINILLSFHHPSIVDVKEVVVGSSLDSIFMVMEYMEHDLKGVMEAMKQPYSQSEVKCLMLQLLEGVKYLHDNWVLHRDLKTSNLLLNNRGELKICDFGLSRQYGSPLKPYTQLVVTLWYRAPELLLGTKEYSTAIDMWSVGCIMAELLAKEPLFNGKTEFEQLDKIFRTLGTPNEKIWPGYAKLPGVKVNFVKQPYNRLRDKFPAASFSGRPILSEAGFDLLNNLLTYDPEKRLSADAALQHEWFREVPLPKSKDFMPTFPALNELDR
Method in brief: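 Compounds dissolved in DMSO were added to purified rice kinase domain constructs, which had been expressed in E. coli, for differential scanning fluorimetry. Each well held 19.5 μl of 2 μM kinase in 100 mM potassium phosphate pH 7.5, 150 mM NaCl, 10% glycerol and 5 × SYPRO Orange. Fluorescence was followed from 25°C to 95°C at a rate of 0.05°C/s. Shifts in Boltzmann-fitted melting temperature are triplicate means relative to DMSO-only protein.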

Compound | thermal shift delta Tm [°C]
CS(=O)(=O)CCNCc1ccc(-c2ccc3ncnc(Nc4ccc(OCc5cccc(F)c5)c(Cl)c4)c3c2)o1 [Lapatinib] | 0.92
c1cn2cc(-c3ccc4cn[nH]c4c3)nc(Nc3ccc(N4CCOCC4)cc3)c2n1 [Entospletinib (GS-9973)] | 1.01
CS(=O)(=O)c1cccc(CNc2nc(Nc3ccc4c(c3)CCC(=O)N4)ncc2C(F)(F)F)c1 | 2.51
CN1CCN(Cc2ccc(NC(=O)Nc3ccc(Oc4ccnc(N)n4)cc3)cc2C(F)(F)F)CC1 | 6.72
OCCn1cc(-c2cnc3nnn(Cc4ccc5ncccc5c4)c3n2)cn1 | 0.57
O=C1NC(=O)C(c2cnc3ccccn23)=C1c1cn2c3c(cc(F)cc13)CN(C(=O)N1CCCCC1)CC2 | 1.44
C=CC(=O)N1CCC[C@@H](n2nc(-c3ccc(Oc4ccccc4)cc3)c3c(N)ncnc32)C1 | 0.37
CC(C)(O)CNc1ncc(-c2ccnc(Nc3ccnc(Cl)c3)n2)c(CC2CC2)n1 | 0.65
COc1ccc(S(=O)(=O)N(C(C)=O)c2ccccc2/C=C/c2cc[n+]([O-])cc2)cc1 | 0.61
